About 95 (0.2%) of roughly 62,000 compounds were called active. Only a selection was taken, and actives are over-represented in it overall. Values without a mark were called inactive. Cut-off read from the data, not from the text of the source: active = inhibition above about 20% (passing the limit was not always enough); inactive = the rest.
What follows are molecules tested against Coagulation factor XII (Homo sapiens) (UniProt P00748) (assay: human factor XIIa inhibitors, primary screen, biochemical, pooled compound mixtures, fluorogenic substrate (AID 684;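 note: 0% = enzyme without compound and 100% = no enzyme blank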)). Details: purified FXIIa, at 5 µM, stronger effect = higher value.
Sequence of Coagulation factor XII (Homo sapiens) (P00748 20-372 limits assumed): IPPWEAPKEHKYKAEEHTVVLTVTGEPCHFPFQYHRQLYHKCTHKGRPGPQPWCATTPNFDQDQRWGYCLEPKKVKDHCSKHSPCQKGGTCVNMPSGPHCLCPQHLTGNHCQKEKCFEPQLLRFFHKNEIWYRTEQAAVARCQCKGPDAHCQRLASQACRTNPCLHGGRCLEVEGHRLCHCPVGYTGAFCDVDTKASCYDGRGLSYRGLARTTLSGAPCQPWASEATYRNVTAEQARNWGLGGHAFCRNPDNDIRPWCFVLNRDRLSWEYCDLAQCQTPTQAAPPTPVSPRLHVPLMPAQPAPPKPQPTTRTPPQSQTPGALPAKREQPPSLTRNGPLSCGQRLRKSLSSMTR
Sequence of Coagulation factor XII (Homo sapiens) (P00748 373-615 limits assumed): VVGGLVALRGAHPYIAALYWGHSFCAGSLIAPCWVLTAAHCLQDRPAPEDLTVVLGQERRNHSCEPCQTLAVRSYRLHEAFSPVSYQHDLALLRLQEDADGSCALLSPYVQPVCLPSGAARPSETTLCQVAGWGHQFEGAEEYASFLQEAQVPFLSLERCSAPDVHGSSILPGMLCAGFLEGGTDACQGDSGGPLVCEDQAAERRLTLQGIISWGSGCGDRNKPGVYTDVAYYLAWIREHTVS

SMILES	inhibition
CCOC(=O)CCC(=O)OCC(=O)NC(C)C1CC2CCC1C2 (configuration not stated)	20.1%
N#CC(C(=O)c1ccc(S(=O)(=O)N2CCCCCC2)cc1)c1nc2ccccc2[nH]1 (configuration not stated)	-9.55%
COC(=O)C(C)N(C#N)c1nc(C)nc(C)n1 (configuration not stated)	9.14%
Cc1cccc(CSc2nnc(Cn3c(=O)sc4ccccc43)n2C)c1	0.99%
COC(=O)c1oc2ccc(Br)cc2c1NC(C)=O	8.62%
CCCN1C(=O)C(NS(=O)(=O)c2ccc(N)cc2)(C(F)(F)F)C(C(=O)OC)=C1C (configuration not stated)	4.13%
CC(=O)NS(=O)(=O)c1ccccc1	7.57%
O=C(c1ccc(-n2cnnn2)cc1)N1CCN(C(c2ccccc2)c2ccccc2)CC1	1.76%
Cc1ccc(-n2ncc3c(N4CCN(c5ccc(F)cc5)CC4)ncnc32)c(C)c1	2.92%
Cc1ccc(-c2nn(-c3ccccc3)cc2CN(Cc2ccccc2)C(=O)CCC(=O)O)o1	1.27%
CC(Sc1sc(=S)sc1SC(C)C(=O)O)C(=O)O (configuration not stated)	0.39%
CCOC(=O)Cc1csc(NC(=O)C(C)(C)C)n1	3.6%
Cc1c(NC(=O)c2coc(=O)c(Br)c2)c(=O)n(-c2ccccc2)n1C	-0.015%
CCn1c(SCC(=O)Nc2ccc3c(c2)OCCO3)nc2c(c1=O)SC(C)C2 (configuration not stated)	11.3%
O=C(O)c1ccc(COCC(F)(F)F)cc1	7.12%
CC(NC(=O)c1ccc(Cl)cc1)C(=O)N1CCCCC1 (configuration not stated)	6.69%
COc1ccc(N2CC(C)Cn3c2nc2c3c(=O)n(Cc3ccccc3F)c(=O)n2C)c(OC)c1 (configuration not stated)	10.8%
C=CCNC(=O)CSc1nc2sc(C)c(C)c2c(=O)[nH]1	7.21%
CCO/C([O-])=N/c1c[n+](N2CCOCC2)no1	3.21%
O=C(Nc1cccc2cccnc12)c1cccc(N2C(=O)CCC2=O)c1	8.88%
CCOC(=O)c1cc2c(n(-c3ccc(C)cc3)c1=O)CCCC2=O	6.98%
COCCNC(=O)COc1ccc(C)c(C)c1	1.93%
CCOC(=O)N1CCC(NC(=O)c2cnn3ccccc23)CC1	2.9%
CCCNC(=O)C1CC(=O)N(c2ccc(OCC(=O)Nc3cccc(C)c3C)cc2)C1 (configuration not stated)	4.39%
CC(C)c1ccc(N2CC(C(=O)Nc3nccs3)CC2=O)cc1 (configuration not stated)	3.69%

SMILES	inhibition
COCCNC(=O)CSc1nc2c(n1-c1ccccc1)CCCC2	1.41%
O=S(=O)(c1ccccc1)N(CC(O)CN1CCCCC1)c1ccccc1 (configuration not stated)	10.6%
CCCCOC(=O)Nc1nccs1	0.87%
Cc1ccc(S(=O)(=O)Nc2ccc3ncccc3c2)cc1	-13.2%
COc1ccc2c(c1)C(C)=CC(C)(C)N2C(=O)CNCc1ccc2c(c1)OCO2	17%
N#CCCN1CCN(S(=O)(=O)c2ccc(S(=O)(=O)NC3CCCCC3)cc2)CC1	4.97%
CCOc1ccc(CCNC(=O)C2CCN(c3ccc(N4CCOCC4)nn3)CC2)cc1OCC	-15.4%
CCCn1c(SCC(N)=O)nnc1C(C)C	-14.3%
CCOC(=O)C1CCN(C(=O)CC2C(=O)N(Cc3ccccc3)C(C)c3nc4ccccc4n32)CC1 (configuration not stated)	4.71%
Cc1cc(N(C)C)cc(C)[n+]1[O-]	-12%
O=C1Nc2ccccc2C12Nc1ccccc1S2 (configuration not stated)	-1.23%
COc1ccc2c3c(c(=O)oc2c1OCC(=O)C(C)(C)C)CCCC3	12.2%
N#Cc1c(N)sc2c1CCN(C(=O)OCc1ccccc1)C2	-18%
CC1CCCCC1NC(=O)CSc1nnc(N)s1 (configuration not stated)	4.21%
c1c2c(cc3sc(N4CCCCC4)nc13)OCCO2	-2.49%
CS(=O)(=O)N(CC(=O)N1CCN(c2cccc(Cl)c2)CC1)c1ccccc1	1.3%
CCOC(=O)N1CCN(S(=O)(=O)c2cc(Br)cc3c2N(C(=O)C2CC2)CC3)CC1	2.7%
O=C(CN1CCOCC1)Nc1cc(Cl)ccc1Cl	17.8%
O=C(NCc1cccnc1)c1ccc(CS(=O)(=O)c2ccc(Br)cc2)o1	-21.3%
Cc1nc2ccc(NC(=O)N3CCC(c4ccccc4)C3)cc2nc1C (configuration not stated)	-16.9%
c1nnc2c3c4c(sc3ncn12)CCC4	-20.4%
COc1cccc(Oc2ccc(N)cc2)c1	-12.6%
O=c1[nH][nH]c(=O)c2cc(N3CCCC3)ccc12	10.2%
CN(C)CCOC(=O)C(c1ccccc1)C1(O)CCCC1 (configuration not stated)	2.14%
O=C(CCCn1c(=O)[nH]c2cc(Cl)ccc2c1=O)NCCN1CCN(c2ccccc2)CC1	6.45%

SMILES	inhibition
Cc1cccc(C(=O)Nc2ccc(CC(=O)O)cc2)c1	3.19%
COCc1cc(C)nc(Nc2cc(C)ccc2C)c1C#N	1.73%
COc1ccc(-n2ncc3c(N4CCCc5ccccc54)ncnc32)cc1	-15%
CCCOC(=O)c1[nH]c2c(c1C)C(=O)CC(c1cc(OC)c(OC)c(OC)c1)C2 (configuration not stated)	3.98%
COCc1cc(C)nc(SCC(=O)Nc2cccc(C)c2)c1C#N	21.5% (active)
CCOc1ccc2[nH]c(=O)c(CN(CCCO)C(C)=O)cc2c1	-3.55%
CCOC(=O)N1CCN(C(=O)Cc2ccc(-n3c(=S)[nH]c4ccccc4c3=O)cc2)CC1	7.08%
Cc1ccc(SCc2cc(=O)[nH]c(N3CCCCC3)n2)cc1	3.87%
Cn1c2c(c(=O)n(C)c1=O)CN(Cc1ccco1)CN2	-0.485%
C=CCn1c(COc2ccccc2F)nnc1SCC(=O)N1CC(=O)Nc2ccccc21	1.16%
O=C1CC(Cc2ccccc2)C(=O)N1c1ccc(Cl)cn1 (configuration not stated)	-17.9%
CCS(=O)(=O)n1nc(-c2ccccc2)nc1SCc1ccccc1	6.08%
COC(=O)c1cc(C(=O)OC)cc(N2C(=O)CC(N3CCN(c4ccccc4)CC3)C2=O)c1 (configuration not stated)	7.93%
CCCn1c(C(O)c2ccc(OCC)cc2)nc2ccccc21 (configuration not stated)	4.63%
c1ccc(-c2noc(-c3cccs3)n2)nc1	3.97%
CCCC(NS(=O)(=O)c1ccc(OC)cc1)C(=O)O (configuration not stated)	10.4%
COCC(C)N=CC1=C(O)CC(C)(C)CC1=O (configuration not stated)	3.32%
Clc1cccc(Cl)c1Cn1nnc(-c2cccs2)n1	2.33%
COc1cccc(N(CC(=O)Nc2cccc(N(C)S(C)(=O)=O)c2)S(C)(=O)=O)c1	-3.08%
Cc1nc2ccc(S(=O)(=O)NCC(=O)NCCN3CCCCC3C)cc2s1 (configuration not stated)	9.34%
CCOC(=O)N1CCN(CC(=O)c2c(C)[nH]c3ccccc23)CC1	8.99%
O=C1C(=O)N(CCN2CCOCC2)C(c2ccccn2)/C1=C(/O)c1ccc(Cl)cc1 (configuration not stated)	5.72%
O=C(/C=N/O)Nc1ccccc1	1.18%
c1csc(CN2CCN(Cc3cccs3)C2c2cccs2)c1	-13.3%
COc1ccc(CC(NC(C)=O)C(=O)NC2CCN(C(=O)Nc3ccc(C#N)cc3)CC2)cc1OC (configuration not stated)	-19%

SMILES	inhibition
COc1ccc(C2C3=C(CC(C)(C)CC3=O)Oc3ncn4nc(-c5cccnc5)nc4c32)cc1OC (configuration not stated)	10.1%
CCn1cc(C(=O)NCC2COc3ccccc3O2)c2cc(OC)c(OC)cc2c1=O (configuration not stated)	3.64%
CCn1c(SCC(=O)c2ccc(Cl)s2)nnc1-c1cccs1	7.99%
CCCC1CC(C)(C(=O)Cn2[nH]c(=O)ccc2=O)OC1=O (configuration not stated)	-1.01%
COc1ccc(S(=O)(=O)N2CCN(c3ncnc4c(-c5ccccc5)nsc34)CC2)cc1	4.31%
Cc1noc(C)c1C(=O)NC(C)c1ccc2c(c1)OCO2 (configuration not stated)	4.17%
Cc1ccc2cccc(O)c2[n+]1[O-]	6.81%
O=C(CN1CCN(S(=O)(=O)/C=C/c2ccccc2)CC1)NC(=O)NCc1ccco1	-1.11%
COc1ccc(C2/C(=C(/O)c3ccccc3)C(=O)C(=O)N2c2ncccn2)cc1OC (configuration not stated)	2.12%
COC(=O)c1cccc(NC(=O)CSc2nc(C)cc(=O)[nH]2)c1	9.59%
CSc1ccc(NC(=O)N2CC(C)OC(C)C2)cc1 (configuration not stated)	7.45%
CC1CCCC(NC(=O)CSc2nccn2C)C1C (configuration not stated)	4.17%
CCCCC(=O)N(c1ccc(OC)cc1)C1C=CS(=O)(=O)C1 (configuration not stated)	4.62%
CCC1=[N+]([O-])C(C)(/C(C)=N\O)N(O)C1(C)C (configuration not stated)	-9.09%
COc1cccc(-c2nnc(N(C)C(=O)c3ccno3)s2)c1	7.52%
Cc1noc(C)c1S(=O)(=O)N(CC(=O)NCc1ccc(Cl)cc1)c1ccc2c(c1)OCO2	-1.99%
O=C1CN(C(=O)COC(=O)C2CC(=O)N(Cc3ccco3)C2)c2ccccc2N1 (configuration not stated)	-15.4%
CC(c1ccco1)N(C(=O)c1ccc(S(=O)(=O)N2CCCCC2)cc1)c1ccccn1 (configuration not stated)	12%
CCC(C(=O)Nc1ncccn1)(C(F)(F)F)C(F)(F)F	9.39%
CC(=O)Oc1ccc2c(C)c(CC(C)O)c(=O)oc2c1 (configuration not stated)	9.88%
CC(C)C(=O)Nc1c(C(=O)c2ccc(F)cc2)oc2ccccc12	-2.16%
COC(=O)C1=CN(C)C=C(C(=O)OC)C1c1ccc(Cl)cc1Cl	-3.3%
